Not all results are given here.
aSyn UTR act = Activators via SNCA 5'UTR binding, MLPCN | alpha-synuclein 5'UTR reporter, activators screen | activity score, % (tested at 7.5 µM), hits read low | hit rate 7.1% among 300,000 | AID 1814; in the data active means activity score below about -60%
Numbers without * were called inactive.

SMILES	aSyn UTR act
CCN(CC)S(=O)(=O)c1cccc(C(=O)N/N=C(\C)c2ccc(O)cc2O)c1	111
Cc1ccccc1C(=O)Oc1ccc2ccc(O)cc2c1	-162*
Cc1ccc(NC(=O)c2cccc(OC(F)F)c2)c(OC(F)F)c1	-71*
Cc1ccc(NC(=O)c2ncc(Cl)c(Cl)c2Cl)cc1C	-164*
Cc1ccc2nc(NC(=S)NC(=O)c3ccco3)sc2c1	-148*
c1ccc2oc(SCc3cn4ccccc4n3)nc2c1	-111*
Cc1cccc2sc(NNC(=O)c3ccc(S(=O)(=O)N4CCCC(C)C4)cc3)nc12 (stereo unspecified)	78
COc1ccc(Nc2cc(Nc3cccc(OC)c3)ncn2)cc1	-80*
Oc1ccc(-c2csc(Nc3ccccn3)n2)cc1O	-139*
O=C(N/N=C\c1ccc(Cl)s1)C1COc2ccccc2O1 (stereo unspecified)	-67*
COc1ccc(NC(=S)Nn2cnnc2)cc1OC	-95*
O=C(Nc1ccc(Cl)cc1F)c1ccccc1Br	-207*
COc1cccc(Nc2nc(-c3cccc(N4C(=O)c5ccccc5C4=O)c3)cs2)c1	-62*
COC(=O)Cc1ccc2sc(-c3ccccc3)nc2c1	-208*
Brc1ccc(-c2nnc(-c3cccnc3)o2)cc1	-144*
CCNc1oc(COc2cccc(C)c2)nc1C#N	-95*
O=C(CCc1ccccc1)Nc1ccc2ccccc2n1	-146*
CC(=O)c1sc(NC(=O)c2ccco2)nc1-c1ccccc1	-115*
COc1ccc2nc(NC(=O)C34CC5CC(CC(NC(C)=O)(C5)C3)C4)sc2c1	-94*
COc1ccccc1Oc1ncnc2c1cnn2-c1ccccc1	-115*
O=C(Nc1ccc(NC(=O)c2cccs2)c(Cl)c1)c1cccs1	-118*
COc1ccc(C(=O)/C=C/c2ccccc2C(F)(F)F)cc1	-68*
COc1cccc(NC(=O)c2ccccc2Br)c1	-106*
COc1ccc(-c2ccc3sc4ccccc4c(=O)c3c2)cn1	-81*
O=C(CSc1ccccn1)Nc1ccc2c(c1)OCCO2	-65*
SMILES	aSyn UTR act
CCn1nccc1C(=O)Nc1ccc(C(=O)OC(C)C)cc1	-163*
COc1ccc(OCC(=O)Nc2cccc(-c3nc4ccccc4o3)c2)cc1	-151*
Cc1cccc(OCCn2c(=O)oc3ccc(C)cc32)c1	-110*
COc1ccccc1-c1noc(-c2ccccc2)n1	-126*
O=[N+]([O-])c1cc([N+](=O)[O-])c(Oc2cccc(Cl)c2Cl)cc1NN1CCCCC1	36
C(=N\Nc1nc2ccccc2[nH]1)/c1cccc2cccnc12	73
CCN(CC)c1ccc(C2Nc3cccc4cccc(c34)N2)cc1	-171*
Cc1occc1C(=O)Nc1ccc(OCc2ccccc2)cc1	-147*
CCN(C(=O)CN1C(=O)S/C(=C\C=C\c2ccccc2)C1=O)C1CCS(=O)(=O)C1 (stereo unspecified)	-118*
N#CCOc1ccccc1/C=C/c1nc2ccccc2c(=O)[nH]1	-115*
CCN(CC)C(=S)SCC(=O)c1ccc(Br)cc1	-110*
C(=C\c1ccccc1)/C=N/N1CCN(Cc2ccccc2)CC1	-74*
COc1cccc(NC(=O)C2CCN(S(=O)(=O)c3ccc4c(c3)NC(=O)C(C)S4)CC2)c1 (stereo unspecified)	-68*
COCC(=O)Nc1ccc(C(C)C)cc1	-69*
COc1ccc(Oc2nnc(C)c3ccccc23)cc1	-175*
N#Cc1ccccc1OCc1nnc(-c2ccccc2Br)o1	-178*
O=c1c2ccccc2sc2ccc(NCCCN3CCOCC3)cc12	-158*
COC(=O)C1=C(C)Nc2ccc(C)cc2S1	-64*
O=C1CC(/C=C/c2ccncc2)=Nc2ccccc2N1	-65*
O=c1c(-c2ccc(O)cc2)coc2cc(OC3OC(CO)C(O)C(O)C3O)cc(O)c12 (stereo unspecified)	-83*
O=C(N/N=C/c1ccccn1)c1ccc(N/N=C/c2ccccn2)cc1	-132*
NC(=S)N=Nc1c(O)n(Cc2ccc(Br)cc2)c2ccccc12	64
COCCn1c(C)cc(C(=O)CSc2nc3ccccc3c(=O)n2Cc2ccco2)c1C	-176*
Clc1ccc(CSc2ccc(-c3ccco3)nn2)cc1	-165*
Fc1ccc2nc(Nc3ccccc3)sc2c1	-172*
SMILES	aSyn UTR act
CC(=O)c1c(C)[nH]c(C(=O)Nc2ccccc2Cl)c1C	-63*
CCc1nc2cc3sc(CC)nc3cc2s1	-133*
CCc1ccc(-c2ccc(SCC(=O)Nc3nnc(C)s3)nn2)cc1	-83*
CCn1cnc2cc(NCc3ccc(C)cc3)ccc21	-128*
CCC1CCc2sc(C(=O)NCc3ccccn3)cc2C1 (stereo unspecified)	-92*
COc1ccc(-n2c(C)cc(-c3cn4cccc(C)c4n3)c2C)cc1	-79*
CC(C)CN1C(=O)c2ccc(NC(=O)c3ccccc3F)cc2C1=O	-144*
O=C(Cc1ccccc1)Nc1ccc(SC(F)F)cc1	-130*
O=[N+]([O-])c1cc(-c2nnc(-c3ccccc3)o2)ccc1Oc1ccc(Cl)cc1	-95*
Cc1cc(C)c(C)c(OCC(=O)O/N=C(\N)c2ccccn2)c1	-110*
CCCOC(=O)Nc1nc2ccccc2o1	-99*
Cc1nc2ccccc2nc(=O)c1NNc1ccccc1	-241*
